Holding throughout (test): NCI-60 one-dose screen, 48 h (100 = growth as untreated, 0 = no growth, -100 = all killed)
Assay [1] deals with NCI-H23 lung. The settings on record: 10 µM unless noted.
The test system of assay [2] is NCI-H226 lung. As to conditions: 10 µM unless noted.
The subject of assay [3] is NCI-H322M lung. As to conditions: 10 µM unless noted.
Assay [4] has as its system HOP-62 NSCLC. The settings on record: 10 µM unless noted.
In assay [5] the test system is NCI-H460 lung. The settings on record: 10 µM unless noted.
The test system of assay [6] is HOP-92 NSCLC. The settings on record: 10 µM.
In assay [7] the test system is NCI-H522 lung. As to conditions: 10 µM unless noted.
The test system of assay [8] is A549/ATCC NSCLC. As to conditions: 10 µM unless noted.
In assay [9] the test system is 786-0 renal. The settings on record: 10 µM unless noted.
In assay [10] the test system is COLO 205 colon. The settings on record: 10 µM unless noted.
Assay [11] relates to DU-145 prostate. As to conditions: 10 µM unless noted.
Assay [12] relates to K-562 leukemia. As to conditions: 10 µM unless noted.
Assay [13] relates to MALME-3M melanoma. As to conditions: 10 µM unless noted.
For assay [14], the system named is MDA-MB-231 breast. As to conditions: 10 µM unless noted.
For assay [15], the system named is RXF 393 renal. As to conditions: 10 µM unless noted.
Assay [16] has as its system SF-268 CNS. As to conditions: 10 µM unless noted.
Assay [17] deals with SF-295 CNS. As to conditions: 10 µM unless noted.
The test system of assay [18] is SF-539 CNS. The settings on record: 10 µM unless noted.
Assay [19] deals with UACC-257 melanoma. As to conditions: 10 µM unless noted.
The subject of assay [20] is M14 melanoma. The settings on record: 10 µM unless noted.

Values joined by “and” are separate entries in the source; they are usually repeats but may differ in a detail not shown here. Identical values can stand only once. The panel holds about 83,000 compounds, 20% with a hit somewhere; the sample as a whole holds those more often.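 The test compound was applied at a single concentration to cells in 96-well plates for 48 hours, and percent growth was recorded.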 Active and inactive are the calls of the source. The calls were made as follows: active = growth percent below 10; inactive = the rest.

Consider `CC[C@](O)(C(=O)O)c1cc2n(c(=O)c1CO)Cc1cc3ccccc3nc1-2`, for which the growth in assay [1] is -22.8% (active); in assay [2], -27.8% (active); in assay [3] it was -5.59% (active); in assay [4] it was 1.05% (active); in [5], -6.64% (active); in assay [6], -39% (active). The growth in [7] is -50.6% (active); in assay [8], -5.92% (active); in assay [9], -21.9% (active); in [10], -20.7% (active); in assay [11], -30.7% (active); in [12], -27.9% (active). The growth in assay [13] is -38.2% (active); in [14], 34.5% (inactive); in assay [15] it was 9.87% (active); in [16], 8.53% (active); in assay [17] it was -13.2% (active); in assay [18] it was -48.2% (active). The results for the growth in assay [19] and in [20] were 0.116% (active) and -26.5% (active), respectively.
Take `CC1=C(CO)C2=C(C)C3(CC3)[C@@](C)(O)C(=O)C2=C1`: the growth was -18.2% (active) in assay [1]; -28.6% (active) in [2]; -24.9% (active) in [3]; -36% (active) in assay [4]; -1.95% (active) in assay [5]; -81.7% (active) in assay [7]. For the same molecule, the growth in assay [8] is 2.23% (active); in assay [9] it was -21.3% (active); in assay [10], -40.1% (active); in [11] it was -20.1% (active); in assay [12] it was 26.3% (inactive); in assay [13] it was -87.5% (active). The growth in [14] is 4.5% (active); in assay [15], 8.42% (active); in [16], 4.48% (active); in assay [17], -8.22% (active); in assay [18], -62.8% (active); in assay [19], -1.44% (active). Moreover, the growth in [20] is -59.3% (active).
On to `CC[n+]1c(-c2ccccc2)c2cc(N)ccc2c2ccc(N)cc21`, for which the growth in [1] is -9.43% (active); in assay [2], 25.2% (inactive); in assay [3], 25.9% (inactive); in assay [4] it was 1.84% (active); in assay [5] it was 3.56% (active); in assay [7], -28.2% (active). For the same molecule, the growth in [8] is 30.2% (inactive); in [9] it was 15.6% (inactive); in assay [10] it was -27.9% (active); in assay [11] it was 9.09% (active); in [12], 39% (inactive); in [13] it was -25% (active). The growth in assay [14] was 33.1% (inactive); in assay [15] it was -16.7% (active); in assay [16], -26.3% (active); in [17] it was 13.6% (inactive); in assay [18] it was -12.7% (active); in [19], -19.3% (active). Also, the growth in assay [20] was 33% (inactive).
With `CC1=C2C(=O)[C@H]3[C@@H](CC=C4C[C@@H](O)CC[C@@]43C)[C@@H]2CC[C@]12O[C@@H]1C[C@H](C)CN[C@H]1[C@H]2C`, the growth is 106% (inactive) in assay [1]; 95.3% (inactive) in assay [2]; 86.4% (inactive) in assay [3]; 50.9% (inactive) in assay [4]; 100% (inactive) in assay [5]; 89.7% (inactive) in assay [8]. Besides, the growth is 127% (inactive) in assay [9]; 103% (inactive) in [10]; 151% (inactive) in assay [11]; 154% (inactive) in assay [12]; 84.6% (inactive) in assay [13]; 105% (inactive) in assay [14]. The growth in assay [15] was 98.8% (inactive); in [16], 105% (inactive); in assay [17], 93.3% (inactive); in [18], 101% (inactive); in assay [19], 104% (inactive); in assay [20] it was 92.9% (inactive).
For the molecule `CC(=O)O[C@H]1C[C@@H]2OC3C=C(C)CCC3(C)[C@@]1(C)[C@@]21CO1` (stereo not given in full), the growth was -32.5% (active) and -10.8% (active) in [1]; -24.8% (active) in [2]; -19.5% (active) in assay [3]; 17% (inactive) and -10.8% (active) in [4]; 0.408% (active) and -3.28% (active) in assay [5]; -21.3% (active) and -15.3% (active) in assay [6]. Besides, the growth is -46.4% (active) and -45.1% (active) in assay [7]; -9.42% (active) and -20.5% (active) in assay [8]; -15.6% (active) and -10.8% (active) in [9]; -61.6% (active) and -70.2% (active) in assay [10]; -10.8% (active) and -37.3% (active) in assay [11]; 3.64% (active) and -17.5% (active) in assay [12]. Besides, the growth is -35.1% (active) and -36% (active) in [13]; -12.8% (active) and -34.4% (active) in [14]; -21.4% (active) and -34.9% (active) in assay [15]; 1.16% (active) and -20.3% (active) in [16]; -26.1% (active) and 0.436% (active) in assay [17]; -24.5% (active) and -26.6% (active) in assay [18]. The growth in [19] was -26% (active) and -33.7% (active); in [20], -81.2% (active) and -64.8% (active).
Consider `CCC1(O)CC(OC2CC(N(C)C)C(OC3CC4OC5CC(=O)C(C)OC5OC4C(C)O3)C(C)O2)c2c(cc3c(c2O)C(=O)c2c(O)ccc(O)c2C3=O)C1C(=O)OC` (stereo not given), for which the growth in assay [1] was -52.5% (active); in [2] it was -8.6% (active); in assay [3], -32.4% (active); in [4] it was -26% (active); in assay [5], -26.3% (active); in [7], -75.4% (active). Also, the growth is 1.52% (active) in [8]; -35.6% (active) in [9]; -52.1% (active) in assay [10]; -12.7% (active) in assay [11]; -39.7% (active) in assay [12]; -95.3% (active) in assay [13]. Moreover, the growth was -5.87% (active) in assay [14]; -1.64% (active) in [15]; -14.3% (active) in assay [16]; -32.7% (active) in assay [17]; -55.6% (active) in [18]; -3.52% (active) in [19]. Also, the growth in assay [20] is -95% (active).

Values taken from PubChem BioAssay (NCI).
